Bioassay records deposited in PubChem BioAssay by several laboratories.
TNF death inh: inhibitors of TNF-alpha induced necroptosis in Jurkat FADD-/- cells. Jurkat FADD-/- TNF necroptosis rescue, ATP luminescence, 24 h; 0 = TNF only, 100 = no-TNF cells. activation (protection from cell death), % at 10 µM. 220,000 tested, 0.068% active;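 active = activation, meaning protection from cell death, of at least 50% relative to plate controls; inactive = activation below 50%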;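 also: necroptosis triggered by 40 ng/mL TNF-alpha added together with compound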
Calpain2 inh: inhibitors of pig calpain II; purified calpain II, fluorogenic peptide substrate, 30 min; inhibition, % at 16 µM; 220,000 tested, 0.37% active; AID 1236;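 active = inhibition above about 50%, limit read from the data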
zVAD death inh: L929 zVAD cell death inhibition; viability rescue, % at 10 µM; L929 zVAD necroptosis rescue, ATP luminescence, 24 h; with zVAD 60 µM; 220,000 tested, 0.38% active; AID 1377;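 active = activation, scaled between plate controls, above about 75%, limit read from the data; inactive = activation under that limit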;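 also: 0% = zVAD with DMSO and 100% = DMSO alone without zVAD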
HSV augment: HSV replication enhancement; HSV replication augmentation in cells, fold increase; maximum fold increase; 220,000 tested, 0.005% active; AID 1956; in the data active = maximum fold increase above about 1.5; tested in PC3 cells
Starred values were filed as active, the others as inactive; i = inactive; ? = inconclusive; . = no result shown. Rows were chosen to be rich in hits. Some 0.77% of all compounds tested hit in one or more screens of this group.

SMILES	TNF death inh	Calpain2 inh	zVAD death inh	HSV augment
O=C(O)c1cccc(N/N=C/C2=C(Cl)c3cc(Cl)ccc3SC2)c1	0	58*	1	i
O=C(Nc1cnn(Cc2c(Cl)cccc2Cl)c1)c1ccc([N+](=O)[O-])cc1	0	19	0	i
Cc1cc2ncn(-c3ncnc4sc5c(c34)CCC(C)C5)c2cc1C (stereo unspecified)	-4	66*	0	.
Nc1cc(S(=O)(=O)N2CCCCC2)ccc1Oc1ccc(Cl)cc1	-1	64*	3	i
O=C(/C=C/c1ccccc1)N1CCC(N2CCC(C(=O)N3CCOCC3)CC2)CC1	1	-25	0	i
CCN(CC)c1ccc(C=C(c2nnnn2-c2ccccc2)c2nnnn2-c2ccccc2)cc1	3	11	-1	3.1*
COC(=O)/C=C1\SC(N2CCOCC2)=C(c2ccc(OC)cc2)C1=O	1	-12	0	i
CCN1CCN(c2cc(C)c3cc(NC(=S)NCc4cccs4)ccc3n2)CC1	0	51*	1	i
O=C(O)c1cccc(N2C(=O)/C(=C/c3ccc(SCc4ccc(Cl)cc4)o3)SC2=S)c1	-11	69*	0	i
Cc1cc(NC(=O)c2ccccc2F)nc2c1c(=O)oc1ccccc12	1	-7	-1	i
CC(Nc1ccc(Cl)cc1)C(=O)NN (stereo unspecified)	2	-15	0	i
COc1ccc(C(=O)C23CC4CC(C2)CC(C(=O)c2ccc(OC)cc2)(C4)C3)cc1	2	63*	-1	i
O=C(O)CCCNC(=O)Cc1ccccc1	2	6	0	i
O=C(c1ccco1)N1N=C(c2cccs2)CC1c1ccco1 (stereo unspecified)	-1	17	-1	i
O=C(NCc1cccnc1)c1ccccc1CCc1ccccc1	0	50*	0	i
Cc1[nH]c(=O)c(C(=O)/C=C/c2ccccc2F)c2c1CCCC2	-21	-2	92*	i
Nc1ccc(O)c2c1C(=O)c1ccccc1C2=O	-13	-14	7	i
Cc1[nH]c2ccccc2c1CCN(Cc1cccnc1)C(=S)Nc1ccc(F)cc1	3	64*	-1	i
COc1cc2[nH]c3c(N4CCN(c5ccc(Cl)cc5)CC4)ncnc3c2cc1OC	-4	-276	2	i
O=C1C(c2ccccc2)SC(=Nc2ccccc2)N1S(=O)(=O)c1ccccc1 (stereo unspecified)	0	54*	0	i
Cc1ccc(N=Nc2c(O)n(CN3CCOCC3)c3ccccc23)cc1	-3	-10	85*	.
Cn1c(N)c(C(=O)COC(=O)CCc2ccccc2)c(=O)n(C)c1=O	-1	14	2	i
CCCCSc1nnc2c(n1)OC(C(=O)c1ccccc1)Nc1ccccc1-2 (stereo unspecified)	-1	65*	0	.
Clc1nc(Cl)nc(-c2cn(-c3ccccc3)c3ccccc23)n1	1	-151	1	i
CCCCSc1nnc(-c2ccc(C)cc2)c2ccccc12	3	52*	1	i
SMILES	TNF death inh	Calpain2 inh	zVAD death inh	HSV augment
Cc1noc(C)c1CSc1nc2ccccc2c(=O)n1-c1ccc(F)cc1F	-6	77*	2	.
CN(C)C(CNC(C(=O)Nc1ccc([N+](=O)[O-])cc1Br)c1ccccc1)c1ccccc1 (stereo unspecified)	5	53*	0	i
O=c1oc2ccccc2nc1/C=C(O)/C=C/c1ccc(F)cc1	11	0	14	i
COc1ccc(NS(=O)(=O)c2cc(NC(=O)c3ccc(C)s3)ccc2N2CCOCC2)cc1	2	-19	2	i
COc1cc(CCC(C)=O)ccc1OC(=O)c1c(F)cccc1Cl	0	5	2	i
COc1ccc2nc(NC(=O)CCn3cccc3)sc2c1	6	-100	92*	i
COc1cc(CCc2ccc3c(c2)OCO3)oc(=O)c1	-1	2	1	i
O=C(Oc1ccc(Cl)c2cccnc12)C12CC3CC(CC(C3)C1)C2	-9	56*	0	i
COc1cc(/C=N/NC(=O)C(=O)Nc2ccccn2)ccc1O	0	40	0	i
O=c1c2cn[nH]c2nc(SCc2c(F)cccc2F)n1-c1ccc(Cl)cc1	-1	-91	-1	i
CCN1CCN(C2=CC3=CC(=C(C#N)C#N)CCC3CC2)CC1 (stereo unspecified)	1	61*	-1	?
O=S1(=O)C=C(SCc2ccc(Cl)c(Cl)c2)Nc2ccccc21	-4	53*	0	i
COCCCn1c(O)c(/C=C2\N=C(C#N)C(=Nc3ccc(C)cc3)O2)sc1=S	-19	16	-2	?
COc1ccc(OC)c(N(CC(=O)N2CCN(c3cc(Cl)ccc3C)CC2)S(C)(=O)=O)c1	-3	57*	-1	i
